Experiment [1] can be described thus: qHTS assay to identify small molecule antagonists of the thyroid receptor (TR) signaling pathway (AID 743065). Also: nearly all actives have a fitted effect of over 55% in size. Also: potency is read from the fitted curve at half-maximal effect. In a few lines:
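GH3.TRE-Luc rat pituitary cells (two TREs driving luciferase) were dosed with compound, then stimulated with 1 nM T3 (final) for 23.5 h at 37 C. ONE-Glo luminescence was the read-out, with CellTiter-Fluor fluorescence as the cytotoxicity counter-screen.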
In general terms: In qHTS, concentration-response curves come from the screen itself.

Experiment [2] concerns thyroid hormone receptor (rat, GH3 cells). The experiment is described as follows: qHTS assay to identify small molecule agonists of the thyroid receptor (TR) signaling pathway (AID 743066; calls by dose curve).
For experiment [3], the target named is Estrogen receptor (Homo sapiens) (UniProt P03372). Briefly: qHTS assay to identify small molecule antagonists of the estrogen receptor alpha (ER-alpha) signaling pathway (AID 743069; active = well fitted curve in the direction sought with a large enough effect in the signal ratio in the repeat runs, not every such curve was filed as active; the % refers to the signal ratio). In a few lines: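 In this cell-based reporter format, GripTite HEK293 cells harbouring ER-alpha-UAS-bla were grown overnight with 2% charcoal-stripped FBS, dosed with DMSO-dissolved compounds, then challenged with 17beta-estradiol. After 18 hr at 37C, beta-lactamase activity was detected by FRET fluorescence.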
Chain of Estrogen receptor (Homo sapiens) (P03372 whole entry, looked up): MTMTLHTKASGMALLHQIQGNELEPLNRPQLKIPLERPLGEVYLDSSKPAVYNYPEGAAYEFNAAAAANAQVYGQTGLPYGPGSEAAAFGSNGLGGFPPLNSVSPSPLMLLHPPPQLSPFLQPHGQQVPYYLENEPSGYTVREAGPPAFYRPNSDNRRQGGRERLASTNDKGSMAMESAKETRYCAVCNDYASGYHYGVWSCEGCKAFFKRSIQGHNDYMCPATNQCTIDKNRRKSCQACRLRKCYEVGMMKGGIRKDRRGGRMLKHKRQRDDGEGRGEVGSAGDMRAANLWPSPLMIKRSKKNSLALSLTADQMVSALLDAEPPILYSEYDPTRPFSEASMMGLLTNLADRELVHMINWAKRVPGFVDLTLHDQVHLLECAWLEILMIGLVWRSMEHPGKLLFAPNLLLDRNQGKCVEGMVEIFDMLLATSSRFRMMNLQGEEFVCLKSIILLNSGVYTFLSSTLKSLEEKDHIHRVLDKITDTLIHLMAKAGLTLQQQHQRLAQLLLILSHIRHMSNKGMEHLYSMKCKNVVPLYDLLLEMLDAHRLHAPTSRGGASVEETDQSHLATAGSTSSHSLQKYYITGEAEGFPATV

Experiment [4] is described as follows: qHTS assay to identify small molecule antagonists of the estrogen receptor alpha (ER-alpha) signaling pathway - cell viability counter screen (AID 743074; calls by dose curve; also: nearly all actives have a fitted effect of over 45% in size).
In experiment [5] the target is Estrogen receptor (Homo sapiens) (UniProt P03372). The experiment is described as follows: qHTS assay to identify small molecule agonists of the estrogen receptor alpha (ER-alpha) signaling pathway (AID 743075; calls by dose curve).
Experiment [6] has the same target. The experiment is described as follows: qHTS assay to identify small molecule agonists of the estrogen receptor alpha (ER-alpha) signaling pathway using the BG1 cell line (AID 743079). Also: nearly all actives have a fitted effect of over 20% in size.
Experiment [7] can be described thus: qHTS assay to identify small molecule antagonists of the estrogen receptor alpha (ER-alpha) signaling pathway using the BG1 cell line (AID 743080; calls by dose curve;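 also: BG1 cells stimulated with 17beta-estradiol alongside compound; series mostly up to about 70 µM; nearly all actives have a fitted effect of over 25% in size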). In a few lines:
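Readout is ONE-Glo luminescence, taken 30 min at room temperature after reagent addition, preceded by a CellTiter-Fluor viability read; BG1-Luc-4E2 cells had received compound and 17beta-estradiol for 21.5 h at 37 C.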

Experiment [8] can be described thus: qHTS assay to identify small molecule antagonists of the estrogen receptor alpha (ER-alpha) signaling pathway using the BG1 cell line - cell viability counter screen (AID 743081).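 Also: compound given together with 17beta-estradiol as the ER stimulus; series mostly up to about 70 µM; nearly all actives have a fitted effect of over 45% in size.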
The next experiment addresses Aromatase (Homo sapiens) (UniProt P11511). Briefly: qHTS assay to identify aromatase inhibitors (AID 743083). Also: nearly all actives have a fitted effect of over 55% in size. Also: potency is read from the fitted curve at half-maximal effect.
A short description of experiment [9]: qHTS assay to identify small molecule antagonists of the thyroid receptor (TR) signaling pathway - cell viability counter screen (AID 743064). Also: nearly all actives have a fitted effect of over 50% in size. In a few lines: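 In rat pituitary GH3.TRE-Luc reporter cells co-exposed to compound and 1 nM T3 for 23.5 h, cytotoxicity was assessed with CellTiter-Fluor in the same wells, read by fluorescence.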

Where “and” joins values, the source holds several entries; their conditions need not be identical. Equal entries are not always repeated. Inconclusive results are not listed. Calls of active or inactive are those of the source. Unless noted, calls follow the shape of the dose curve; as a rule, active = well fitted curve in the direction sought with a large enough effect in the repeat runs; inconclusive = weak or mixed curves; inactive = no such curve, though single readings can be large; an effect the other way counts as inactive or inconclusive.

Chain of Aromatase (Homo sapiens) (P11511 whole entry, looked up): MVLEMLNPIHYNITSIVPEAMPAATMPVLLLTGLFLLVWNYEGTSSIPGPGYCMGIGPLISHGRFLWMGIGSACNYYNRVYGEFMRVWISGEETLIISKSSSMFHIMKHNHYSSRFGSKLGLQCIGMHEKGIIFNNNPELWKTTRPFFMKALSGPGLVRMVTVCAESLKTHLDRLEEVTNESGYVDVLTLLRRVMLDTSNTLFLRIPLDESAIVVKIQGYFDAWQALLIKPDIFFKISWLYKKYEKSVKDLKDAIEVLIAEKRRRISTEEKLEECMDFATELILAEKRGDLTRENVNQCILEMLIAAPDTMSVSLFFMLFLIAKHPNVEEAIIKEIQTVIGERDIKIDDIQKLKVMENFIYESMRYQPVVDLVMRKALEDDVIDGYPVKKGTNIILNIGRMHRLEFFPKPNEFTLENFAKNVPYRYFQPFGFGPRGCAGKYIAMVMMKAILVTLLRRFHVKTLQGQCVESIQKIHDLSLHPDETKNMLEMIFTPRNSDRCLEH

On to `CC(C)(O)C(=O)c1ccccc1`, for which the Potency result (in experiment [1]; in experiment [5]; in [6]; in [8]; with Aromatase (Homo sapiens)) was “inactive” in each case. Further, the compound was classed as inactive in [2], in experiment [3], in [4] and in experiment [7].

In the case of `N#Cc1ccc(C2CCCc3cncn32)cc1` (stereo not drawn), the Potency result in [9], in experiment [5], in experiment [6] and in [8] was “inactive” each time. In addition, the outcome in [7] was inactive.

Consider `CCCCCCCCCCCC`, for which the Potency result (in experiment [1]; in experiment [8]; with Aromatase (Homo sapiens)) was “inactive” each time. In addition, the compound was called inactive in [2] and in [7].

As for `COc1nc(N)nc2c1ncn2[C@@H]1O[C@H](CO)[C@@H](O)[C@@H]1O`, the result in experiment [2] and in experiment [4] was inactive. For the same compound, the Potency entry (in [8]; with Aromatase (Homo sapiens)) was “inactive” each time.

Regarding `CCOC(=O)CC(C)=O`, the Potency entry in experiment [1] and in experiment [8] was “inactive” in each case. Besides, the compound was called inactive in [2].

Consider `N[C@@H](C(=O)N[C@@H]1C(=O)N2C(C(=O)O)=C(Cl)CS[C@H]12)c1ccccc1`, for which the outcome in [2], in experiment [3], in experiment [4] and in experiment [7] was inactive. In addition, the Potency result (in experiment [5]; in experiment [6]; in experiment [8]; in the experiment with Aromatase (Homo sapiens)) was “inactive” in each case.

As to `Cc1ccc(=O)n(-c2ccccc2)c1`, the Potency entry (in [9]; in experiment [5]; in experiment [8]; with Aromatase (Homo sapiens)) was “inactive” throughout. Moreover, the compound was classed as inactive in experiment [3], in experiment [4] and in [7].

As to `N[C@H](C(=O)O)c1ccc(O)cc1`, the Potency entry (in experiment [9]; in experiment [5]; in experiment [6]; in experiment [8]; with Aromatase (Homo sapiens)) was “inactive” throughout. Also, the outcome in experiment [3], in experiment [4] and in experiment [7] was inactive.

On to `CC(C)(CC(=O)O)C(=O)O`, for which the Potency result (in experiment [1]; in [5]; in experiment [6]; in [8]; with Aromatase (Homo sapiens)) was “inactive” in each case. The compound was classed as inactive in experiment [2], in [3], in [4] and in experiment [7].

As for `CC(C)CNCC(C)C`, the Potency result (in experiment [1]; in experiment [8]; with Aromatase (Homo sapiens)) was “inactive” in each case. For the same compound, the compound was classed as inactive in experiment [2] and in experiment [4].

Consider `CCO[Si](CCC1CCC2OC2C1)(OCC)OCC` (stereo not drawn), for which the Potency entry (in experiment [1]; in [5]; in [6]; in [8]; in the experiment with Aromatase (Homo sapiens)) was “inactive” in each case. For the same compound, the compound was classed as inactive in experiment [2], in [3], in [4] and in [7].

Regarding `OC(CCN1CCCCC1)(c1ccccc1)C1CC2C=CC1C2` (stereo not drawn), in [1], the Potency was 26.6 µM (active) and 23.7 µM (active). The compound was called inactive in [2], in [3], in [4] and in experiment [7]. The Potency entry (in [5]; in [6]; with Aromatase (Homo sapiens)) was “inactive” in each case.

`O=C1NC(=O)[C@@]2(CCOc3ccc(F)cc32)N1`: the outcome in experiment [3], in experiment [4] and in experiment [7] was inactive. Further, the Potency entry (in experiment [5]; in experiment [6]; in experiment [8]; with Aromatase (Homo sapiens)) was “inactive” in each case.

With `CC/C=C\CC/C=C/C(OCC)OCC`, the Potency entry in experiment [9] and in [8] was “inactive” in each case. Moreover, the outcome in [2] was inactive.

As to `CCN(Cc1ccncc1)C(=O)C(CO)c1ccccc1` (stereo not drawn), the Potency result in experiment [1] and in experiment [8] was “inactive” in each case. Further, the result in experiment [2] and in experiment [4] was inactive. In addition, the Potency with Aromatase (Homo sapiens) is 29.8 µM (active).

Regarding `CC[N+](C)(C)c1cccc(O)c1`, the result in [4] was inactive. Also, the Potency result (in experiment [8]; with Aromatase (Homo sapiens)) was “inactive” in each case.

For `Nc1ccccc1S(=O)(=O)O`, the Potency entry (in experiment [1]; in experiment [8]; with Aromatase (Homo sapiens)) was “inactive” each time. The call in experiment [2] and in experiment [4] was inactive.

In the case of `C[C@](N)(Cc1ccc(O)cc1)C(=O)O`, the compound was called inactive in [3], in [4] and in [7]. For the same compound, the Potency result (in experiment [5]; in experiment [6]; in experiment [8]; with Aromatase (Homo sapiens)) was “inactive” throughout.

As to `CCCCNC(=O)NCCCC`, the Potency entry (in experiment [9]; in experiment [5]; in [6]; in experiment [8]; with Aromatase (Homo sapiens)) was “inactive” each time. In addition, the result in [3], in experiment [4] and in experiment [7] was inactive.

On to `CCCCCCOC(=O)CCCCC(=O)OCCCCCC`, for which the compound was classed as inactive in experiment [2], in [3], in [4] and in experiment [7]. For the same compound, the Potency result (in [5]; in experiment [6]; in experiment [8]; with Aromatase (Homo sapiens)) was “inactive” in each case.

With `CCC=O`, the Potency result (in experiment [1]; in [8]; with Aromatase (Homo sapiens)) was “inactive” in each case. The call in experiment [2], in experiment [3], in [4] and in experiment [7] was inactive.

Values taken from PubChem BioAssay (Tox21).
